# According to article PMC7862700, “An all-to-all approach to the identification of sequence-specific readers for epigenetic DNA modifications on cytosine”:
# What was measured:
# Assay in all cases: DAPPL (digital affinity profiling via proximity ligation, sequencing); 10 mM Tris-HCl pH 7.5, 50 mM NaCl, 1 mM DTT, 4% glycerol, room temperature, 30 min; GST-TFs on glutathione beads, 16-mer random dsDNA library, 0.1% formaldehyde crosslink after washing; high values mean tight binding
# [1] = target: T1, FLI1 (Homo sapiens, UniProt Q01543 1-452); settings: protein: recombinant; tags: N-terminal GST; dsDNA, one strand shown
# T1 sequence: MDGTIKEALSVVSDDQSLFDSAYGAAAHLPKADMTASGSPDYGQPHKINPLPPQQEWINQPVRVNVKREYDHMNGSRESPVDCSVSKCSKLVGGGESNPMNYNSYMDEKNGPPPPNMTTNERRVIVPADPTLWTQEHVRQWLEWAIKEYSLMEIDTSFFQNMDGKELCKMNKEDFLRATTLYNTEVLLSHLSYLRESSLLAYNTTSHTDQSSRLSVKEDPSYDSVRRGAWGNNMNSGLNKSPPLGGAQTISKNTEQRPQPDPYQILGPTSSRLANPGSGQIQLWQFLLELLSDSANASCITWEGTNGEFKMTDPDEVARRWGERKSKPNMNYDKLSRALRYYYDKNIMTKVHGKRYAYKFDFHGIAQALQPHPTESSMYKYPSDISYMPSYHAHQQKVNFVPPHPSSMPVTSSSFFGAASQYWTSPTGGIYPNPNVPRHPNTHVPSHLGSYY
# Outline: (§1)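 Human transcription factors were made in yeast as GST fusions, captured on glutathione beads and barcoded with DNA. With a tag-only sample included, the pool was incubated with 200 nmole of a random double-stranded 16-mer DNA library in Tris/NaCl/DTT/glycerol buffer at room temperature for 30 min, then crosslinked with 0.1% formaldehyde after washing, ligated by proximity, amplified and sequenced. For binding signal, each hexamer's read frequency for a factor is divided by its frequency for the tag-only sample.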
# [2] = target: T2, ELK1 (Homo sapiens, UniProt P19419 1-428); settings: protein: recombinant; tags: N-terminal GST; dsDNA, one strand shown
# T2 sequence: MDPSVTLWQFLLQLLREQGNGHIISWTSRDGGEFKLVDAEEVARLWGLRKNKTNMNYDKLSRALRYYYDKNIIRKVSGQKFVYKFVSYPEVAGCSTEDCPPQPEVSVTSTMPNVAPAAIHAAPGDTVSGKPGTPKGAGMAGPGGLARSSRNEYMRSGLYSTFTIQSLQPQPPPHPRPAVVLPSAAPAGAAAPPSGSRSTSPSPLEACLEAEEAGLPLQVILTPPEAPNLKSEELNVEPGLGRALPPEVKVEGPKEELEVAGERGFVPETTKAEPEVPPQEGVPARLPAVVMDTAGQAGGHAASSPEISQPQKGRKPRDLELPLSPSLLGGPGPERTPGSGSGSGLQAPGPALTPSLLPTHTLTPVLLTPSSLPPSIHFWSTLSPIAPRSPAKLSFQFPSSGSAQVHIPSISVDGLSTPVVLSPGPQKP
# Outline: as §1
# [3] = target: T3, GABPA (Homo sapiens, UniProt Q06546 1-454); settings: protein: recombinant; tags: N-terminal GST; dsDNA, one strand shown
# T3 sequence: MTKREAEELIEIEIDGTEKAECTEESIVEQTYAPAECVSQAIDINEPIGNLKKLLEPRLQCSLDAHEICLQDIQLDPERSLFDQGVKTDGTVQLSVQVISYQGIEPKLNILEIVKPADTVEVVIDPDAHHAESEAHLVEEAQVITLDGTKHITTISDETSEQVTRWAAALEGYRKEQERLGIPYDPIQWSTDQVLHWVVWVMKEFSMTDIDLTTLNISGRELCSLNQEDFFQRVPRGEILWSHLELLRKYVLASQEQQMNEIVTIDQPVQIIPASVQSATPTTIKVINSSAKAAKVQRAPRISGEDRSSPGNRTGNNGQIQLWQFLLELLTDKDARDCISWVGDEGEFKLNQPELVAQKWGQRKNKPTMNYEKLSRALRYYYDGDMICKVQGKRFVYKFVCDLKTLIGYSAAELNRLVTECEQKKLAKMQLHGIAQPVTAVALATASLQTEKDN
# Outline: as §1
# [4] = target: T4, ERG (Homo sapiens, UniProt P11308 1-479); settings: protein: recombinant; tags: N-terminal GST; dsDNA, one strand shown
# T4 sequence: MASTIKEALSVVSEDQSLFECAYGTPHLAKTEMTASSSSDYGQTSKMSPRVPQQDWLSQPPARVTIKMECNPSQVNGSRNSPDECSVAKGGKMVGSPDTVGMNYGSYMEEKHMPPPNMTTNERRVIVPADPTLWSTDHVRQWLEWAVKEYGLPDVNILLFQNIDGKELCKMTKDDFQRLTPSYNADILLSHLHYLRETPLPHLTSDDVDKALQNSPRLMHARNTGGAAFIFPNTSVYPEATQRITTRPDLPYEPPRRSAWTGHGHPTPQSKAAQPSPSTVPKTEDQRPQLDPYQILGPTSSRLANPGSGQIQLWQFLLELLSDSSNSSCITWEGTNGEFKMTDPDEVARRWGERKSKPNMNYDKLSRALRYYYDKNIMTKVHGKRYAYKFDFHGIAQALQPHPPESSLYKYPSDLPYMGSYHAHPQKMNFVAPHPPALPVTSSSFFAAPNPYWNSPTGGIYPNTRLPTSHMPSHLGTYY
# Outline: as §1
# [5] = target: ELF1 (Homo sapiens, UniProt P32519 1-619); settings: protein: recombinant; tags: N-terminal GST; dsDNA, one strand shown
# Outline: as §1
# [6] = target: T5, EHF (Homo sapiens, UniProt Q9NZC4 1-300); settings: protein: recombinant; tags: N-terminal GST; dsDNA, one strand shown
# T5 sequence: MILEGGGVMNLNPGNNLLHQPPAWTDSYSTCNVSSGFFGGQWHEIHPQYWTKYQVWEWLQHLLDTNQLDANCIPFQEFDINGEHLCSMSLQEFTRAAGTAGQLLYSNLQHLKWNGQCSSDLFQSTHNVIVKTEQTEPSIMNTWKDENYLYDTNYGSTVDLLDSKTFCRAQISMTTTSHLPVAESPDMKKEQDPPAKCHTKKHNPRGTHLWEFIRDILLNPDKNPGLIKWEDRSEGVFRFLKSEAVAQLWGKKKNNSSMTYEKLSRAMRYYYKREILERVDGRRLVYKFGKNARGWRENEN
# Outline: as §1
# [7] = target: SPI1 (Homo sapiens, UniProt P17947 1-270); settings: protein: recombinant; tags: N-terminal GST; dsDNA, one strand shown
# Outline: as §1
# [8] = target: SPIB (Homo sapiens, UniProt Q01892 1-262); settings: protein: recombinant; tags: N-terminal GST; dsDNA, one strand shown
# Outline: as §1
# [9] = target: T6, ELK3 (Homo sapiens, UniProt P41970 1-407); settings: protein: recombinant; tags: N-terminal GST; dsDNA, one strand shown
# T6 sequence: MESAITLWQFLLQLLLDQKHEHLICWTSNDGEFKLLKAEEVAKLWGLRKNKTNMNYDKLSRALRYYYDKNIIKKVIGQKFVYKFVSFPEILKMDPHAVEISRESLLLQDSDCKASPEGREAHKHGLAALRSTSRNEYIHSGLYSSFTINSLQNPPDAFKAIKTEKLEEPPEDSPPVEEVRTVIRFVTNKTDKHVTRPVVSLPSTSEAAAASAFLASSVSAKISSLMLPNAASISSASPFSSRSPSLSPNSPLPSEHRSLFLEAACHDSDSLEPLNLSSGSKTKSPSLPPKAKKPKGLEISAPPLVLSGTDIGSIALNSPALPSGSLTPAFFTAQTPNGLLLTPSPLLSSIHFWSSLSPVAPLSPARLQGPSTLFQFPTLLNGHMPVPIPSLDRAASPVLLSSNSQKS
# Outline: as §1
# [10] = target: T7, FEV (Homo sapiens, UniProt Q99581 1-238); settings: protein: recombinant; tags: N-terminal GST; dsDNA, one strand shown
# T7 sequence: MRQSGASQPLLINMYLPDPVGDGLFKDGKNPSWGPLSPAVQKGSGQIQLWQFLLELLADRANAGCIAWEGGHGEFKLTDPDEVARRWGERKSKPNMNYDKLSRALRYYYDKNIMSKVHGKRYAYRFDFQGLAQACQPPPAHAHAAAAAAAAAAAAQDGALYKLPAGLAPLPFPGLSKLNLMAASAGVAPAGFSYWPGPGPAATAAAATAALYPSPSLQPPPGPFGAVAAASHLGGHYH
# Outline: as §1
# [11] = target: ETV5 (Homo sapiens, UniProt P41161 1-510); settings: protein: recombinant; tags: N-terminal GST; dsDNA, one strand shown
# Outline: as §1
# [12] = target: HSF1 (Homo sapiens, UniProt Q00613 1-529); settings: protein: recombinant; tags: N-terminal GST; chain copies: 3; dsDNA, one strand shown
# Outline: as §1
# [13] = target: T8, SPIC (Homo sapiens, UniProt Q8N5J4 1-248); settings: protein: recombinant; tags: N-terminal GST; dsDNA, one strand shown
# T8 sequence: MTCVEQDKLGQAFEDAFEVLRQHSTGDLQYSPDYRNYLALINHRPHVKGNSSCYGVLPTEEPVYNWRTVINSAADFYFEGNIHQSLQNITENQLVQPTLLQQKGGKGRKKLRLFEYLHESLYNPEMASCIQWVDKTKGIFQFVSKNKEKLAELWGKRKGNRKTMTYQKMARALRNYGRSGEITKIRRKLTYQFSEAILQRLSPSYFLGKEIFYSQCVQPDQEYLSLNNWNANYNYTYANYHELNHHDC
# Outline: as §1
# [14] = target: ELF4 (Homo sapiens, UniProt Q99607 1-663); settings: protein: recombinant; tags: N-terminal GST; dsDNA, one strand shown
# Outline: as §1
# [15] = target: T9, ELK4 (Homo sapiens, UniProt P28324-2 1-405); settings: protein: recombinant; tags: N-terminal GST; dsDNA, one strand shown
# T9 sequence: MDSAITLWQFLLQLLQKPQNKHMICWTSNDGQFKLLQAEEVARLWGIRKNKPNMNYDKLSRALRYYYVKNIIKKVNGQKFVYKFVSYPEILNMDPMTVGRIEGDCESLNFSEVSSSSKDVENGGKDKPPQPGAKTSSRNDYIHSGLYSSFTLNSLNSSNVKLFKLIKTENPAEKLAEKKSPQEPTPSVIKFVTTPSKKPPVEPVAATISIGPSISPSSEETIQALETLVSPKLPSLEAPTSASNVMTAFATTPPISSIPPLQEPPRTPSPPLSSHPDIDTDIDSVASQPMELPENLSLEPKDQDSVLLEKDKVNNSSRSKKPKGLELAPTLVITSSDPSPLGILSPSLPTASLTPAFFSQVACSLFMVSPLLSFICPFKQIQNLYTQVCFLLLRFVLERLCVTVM
# Outline: as §1
# [16] = target: T10, ETV2 (Homo sapiens, UniProt O00321 1-342); settings: protein: recombinant; tags: N-terminal GST; dsDNA, one strand shown
# T10 sequence: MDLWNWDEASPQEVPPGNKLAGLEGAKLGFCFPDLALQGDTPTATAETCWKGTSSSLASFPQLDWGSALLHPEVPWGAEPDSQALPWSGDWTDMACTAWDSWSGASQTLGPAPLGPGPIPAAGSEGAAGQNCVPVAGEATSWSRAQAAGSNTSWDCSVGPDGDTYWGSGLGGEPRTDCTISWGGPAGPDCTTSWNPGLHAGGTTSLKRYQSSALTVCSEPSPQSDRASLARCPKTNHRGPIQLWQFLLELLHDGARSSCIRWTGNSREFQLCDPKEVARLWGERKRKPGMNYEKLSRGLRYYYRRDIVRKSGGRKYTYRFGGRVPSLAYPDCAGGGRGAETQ
# Outline: as §1
# [17] = target: T11, ELF3 (Homo sapiens, UniProt P78545 1-371); settings: protein: recombinant; tags: N-terminal GST; dsDNA, one strand shown
# T11 sequence: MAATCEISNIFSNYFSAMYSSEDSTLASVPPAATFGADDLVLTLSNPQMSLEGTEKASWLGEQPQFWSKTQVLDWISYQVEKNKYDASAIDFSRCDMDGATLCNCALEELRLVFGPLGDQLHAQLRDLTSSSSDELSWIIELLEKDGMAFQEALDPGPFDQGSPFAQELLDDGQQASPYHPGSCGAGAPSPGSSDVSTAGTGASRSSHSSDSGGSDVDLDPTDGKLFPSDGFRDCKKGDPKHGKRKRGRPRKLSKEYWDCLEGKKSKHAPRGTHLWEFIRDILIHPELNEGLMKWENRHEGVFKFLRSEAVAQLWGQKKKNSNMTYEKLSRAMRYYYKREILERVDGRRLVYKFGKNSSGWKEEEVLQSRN
# Outline: as §1
# [18] = target: CRX (Homo sapiens, UniProt O43186 1-299); settings: protein: recombinant; tags: N-terminal GST; dsDNA, one strand shown
# Outline: as §1
# [19] = target: ETV1 (Homo sapiens, UniProt P50549 1-477); settings: protein: recombinant; tags: N-terminal GST; dsDNA, one strand shown
# Outline: as §1
# HSF1, sequence (Q00613 whole entry): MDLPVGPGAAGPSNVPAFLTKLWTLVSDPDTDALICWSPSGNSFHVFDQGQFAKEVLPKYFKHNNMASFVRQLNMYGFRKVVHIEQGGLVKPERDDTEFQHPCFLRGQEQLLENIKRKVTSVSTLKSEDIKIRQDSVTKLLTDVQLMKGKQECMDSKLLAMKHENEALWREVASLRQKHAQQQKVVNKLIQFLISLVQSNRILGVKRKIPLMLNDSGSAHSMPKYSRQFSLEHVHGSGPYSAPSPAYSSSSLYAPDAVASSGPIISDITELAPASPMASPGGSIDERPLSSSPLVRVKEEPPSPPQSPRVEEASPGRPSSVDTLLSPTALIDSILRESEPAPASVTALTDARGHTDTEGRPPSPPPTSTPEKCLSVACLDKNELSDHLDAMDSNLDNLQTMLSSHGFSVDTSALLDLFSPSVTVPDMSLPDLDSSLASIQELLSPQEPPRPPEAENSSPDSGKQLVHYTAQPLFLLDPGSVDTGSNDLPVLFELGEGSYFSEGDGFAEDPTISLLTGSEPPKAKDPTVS
# ETV1, sequence (P50549 whole entry): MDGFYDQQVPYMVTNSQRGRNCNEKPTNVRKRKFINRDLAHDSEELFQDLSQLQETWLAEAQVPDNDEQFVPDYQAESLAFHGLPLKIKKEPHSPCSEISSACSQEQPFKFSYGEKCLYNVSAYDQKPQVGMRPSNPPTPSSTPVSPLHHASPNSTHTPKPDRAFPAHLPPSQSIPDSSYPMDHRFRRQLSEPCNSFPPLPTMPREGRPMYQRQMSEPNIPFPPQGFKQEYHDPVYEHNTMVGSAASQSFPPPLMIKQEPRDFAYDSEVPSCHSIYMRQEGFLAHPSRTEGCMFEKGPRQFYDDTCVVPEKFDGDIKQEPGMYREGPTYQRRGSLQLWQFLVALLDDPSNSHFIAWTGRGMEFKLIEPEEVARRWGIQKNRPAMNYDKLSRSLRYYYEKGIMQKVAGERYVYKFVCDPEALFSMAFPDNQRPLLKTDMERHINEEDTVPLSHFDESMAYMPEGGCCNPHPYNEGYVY
# ELF4, sequence (Q99607 whole entry): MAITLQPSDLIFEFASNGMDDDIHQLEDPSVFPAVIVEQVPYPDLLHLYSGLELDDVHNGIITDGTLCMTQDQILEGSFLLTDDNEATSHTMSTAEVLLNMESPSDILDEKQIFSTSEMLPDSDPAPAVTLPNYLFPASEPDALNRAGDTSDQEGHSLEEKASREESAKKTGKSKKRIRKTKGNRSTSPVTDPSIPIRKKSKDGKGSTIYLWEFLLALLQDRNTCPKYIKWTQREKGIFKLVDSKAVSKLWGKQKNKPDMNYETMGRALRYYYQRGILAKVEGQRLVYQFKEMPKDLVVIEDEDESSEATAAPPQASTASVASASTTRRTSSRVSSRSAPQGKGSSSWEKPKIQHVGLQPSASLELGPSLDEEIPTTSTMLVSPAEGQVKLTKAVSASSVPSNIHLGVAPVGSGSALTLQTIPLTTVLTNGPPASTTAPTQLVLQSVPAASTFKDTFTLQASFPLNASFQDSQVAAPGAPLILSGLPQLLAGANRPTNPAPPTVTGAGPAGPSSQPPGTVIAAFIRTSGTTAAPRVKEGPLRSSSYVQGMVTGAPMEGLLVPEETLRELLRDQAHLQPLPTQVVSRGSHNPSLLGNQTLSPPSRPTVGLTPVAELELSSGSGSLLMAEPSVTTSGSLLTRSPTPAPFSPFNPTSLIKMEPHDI
# CRX, sequence (O43186 whole entry): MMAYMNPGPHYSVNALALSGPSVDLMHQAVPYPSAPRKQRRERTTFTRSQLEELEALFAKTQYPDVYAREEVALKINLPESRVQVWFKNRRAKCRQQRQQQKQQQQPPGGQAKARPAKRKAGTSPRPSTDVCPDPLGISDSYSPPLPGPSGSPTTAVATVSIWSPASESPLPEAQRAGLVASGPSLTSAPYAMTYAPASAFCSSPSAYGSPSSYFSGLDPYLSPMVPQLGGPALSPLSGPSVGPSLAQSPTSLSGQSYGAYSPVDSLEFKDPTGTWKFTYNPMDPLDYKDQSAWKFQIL
# SPIB, sequence (Q01892 whole entry): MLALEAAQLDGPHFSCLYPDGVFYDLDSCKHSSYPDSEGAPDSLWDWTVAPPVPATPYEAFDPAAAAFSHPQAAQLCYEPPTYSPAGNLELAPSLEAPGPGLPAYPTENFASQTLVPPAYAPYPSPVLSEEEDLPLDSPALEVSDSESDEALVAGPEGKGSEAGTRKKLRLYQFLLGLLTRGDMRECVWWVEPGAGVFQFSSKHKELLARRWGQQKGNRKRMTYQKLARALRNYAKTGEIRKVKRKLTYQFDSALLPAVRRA
# ELF1, sequence (P32519 whole entry): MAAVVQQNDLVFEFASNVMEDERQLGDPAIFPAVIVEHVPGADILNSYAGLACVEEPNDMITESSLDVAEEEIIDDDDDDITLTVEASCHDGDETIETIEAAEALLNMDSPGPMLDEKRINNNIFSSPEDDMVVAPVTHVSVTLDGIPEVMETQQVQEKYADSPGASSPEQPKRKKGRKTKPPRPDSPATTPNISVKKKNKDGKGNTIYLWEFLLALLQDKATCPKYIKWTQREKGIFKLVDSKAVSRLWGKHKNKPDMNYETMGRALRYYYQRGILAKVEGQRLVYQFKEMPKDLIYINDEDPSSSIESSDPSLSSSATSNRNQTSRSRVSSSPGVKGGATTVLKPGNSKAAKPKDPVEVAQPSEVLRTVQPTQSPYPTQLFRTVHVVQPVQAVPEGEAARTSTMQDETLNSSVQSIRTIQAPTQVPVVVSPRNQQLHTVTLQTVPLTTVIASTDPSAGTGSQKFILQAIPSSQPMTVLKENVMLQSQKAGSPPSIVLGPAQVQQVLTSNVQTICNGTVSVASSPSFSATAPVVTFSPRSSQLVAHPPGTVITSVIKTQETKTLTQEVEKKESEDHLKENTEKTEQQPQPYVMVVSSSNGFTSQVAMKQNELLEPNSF
# ETV5, sequence (P41161 whole entry): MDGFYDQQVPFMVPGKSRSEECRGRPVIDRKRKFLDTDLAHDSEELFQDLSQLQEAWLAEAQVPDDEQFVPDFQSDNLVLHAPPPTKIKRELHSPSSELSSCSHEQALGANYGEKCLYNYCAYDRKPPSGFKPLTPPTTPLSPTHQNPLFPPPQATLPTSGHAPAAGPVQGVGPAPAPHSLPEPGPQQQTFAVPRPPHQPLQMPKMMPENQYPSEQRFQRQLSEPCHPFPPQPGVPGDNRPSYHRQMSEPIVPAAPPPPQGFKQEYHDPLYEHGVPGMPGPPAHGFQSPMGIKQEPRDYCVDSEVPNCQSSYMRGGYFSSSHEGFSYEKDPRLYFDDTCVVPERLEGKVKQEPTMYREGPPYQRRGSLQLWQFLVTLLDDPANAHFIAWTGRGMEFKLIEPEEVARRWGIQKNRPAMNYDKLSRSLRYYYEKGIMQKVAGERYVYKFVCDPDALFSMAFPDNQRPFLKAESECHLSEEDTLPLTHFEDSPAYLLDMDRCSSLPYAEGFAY
sequence,measurement,setting,value
TCTATA,binding signal,[1],"1.09 fold enrichment (6-mer frequency, TF over GST control)"
same,binding signal,[2],"1.13 fold enrichment (6-mer frequency, TF over GST control)"
same,binding signal,[3],"1.11 fold enrichment (6-mer frequency, TF over GST control)"
same,binding signal,[4],"1.02 fold enrichment (6-mer frequency, TF over GST control)"
same,binding signal,[5],"1.26 fold enrichment (6-mer frequency, TF over GST control)"
same,binding signal,[6],"1.07 fold enrichment (6-mer frequency, TF over GST control)"
same,binding signal,[7],"1.07 fold enrichment (6-mer frequency, TF over GST control)"
same,binding signal,[8],"1.15 fold enrichment (6-mer frequency, TF over GST control)"
same,binding signal,[9],"1.17 fold enrichment (6-mer frequency, TF over GST control)"
same,binding signal,[10],"1.15 fold enrichment (6-mer frequency, TF over GST control)"
same,binding signal,[11],"1.17 fold enrichment (6-mer frequency, TF over GST control)"
same,binding signal,[12],"1.4 fold enrichment (6-mer frequency, TF over GST control)"
same,binding signal,[13],"1.26 fold enrichment (6-mer frequency, TF over GST control)"
same,binding signal,[14],"1.23 fold enrichment (6-mer frequency, TF over GST control)"
same,binding signal,[15],"1.24 fold enrichment (6-mer frequency, TF over GST control)"
same,binding signal,[16],"1.03 fold enrichment (6-mer frequency, TF over GST control)"
same,binding signal,[17],"1.08 fold enrichment (6-mer frequency, TF over GST control)"
same,binding signal,[18],"1.36 fold enrichment (6-mer frequency, TF over GST control)"
same,binding signal,[19],"1.08 fold enrichment (6-mer frequency, TF over GST control)"
